Screen size: about 69,000 compounds; about 8,600 (12%) showed an effect of 50% or more. Shown is part of a subset that was picked to be rich in strong results.

In the assay the test system is Plasmodium berghei. Put plainly: Screen against P. berghei liver stage (PbLuc), transformed with Luciferase, at 10uM. It counts as functional, HepG2. The note with it: tested at 10 uM.
Take `Cc1ccc(C(=O)N(C)Cc2csc(Br)c2)c(=O)[nH]1`: the INHIBITION came to 21.8%.
In the case of `Cn1ncc2c(NC3CN4CCC3CC4)nc(-c3ccncc3)nc21` (centres undefined) it was 53.2%.
In the case of `Cc1cccc(CN(C(=O)CS(C)(=O)=O)C(C)C)c1` it was -12.9%; in that of `Cc1n[nH]c(C2CN(C(=O)Cn3ccccc3=O)CCO2)n1` (centres undefined), 34.5%.
In the case of `COCCN1C[C@@H]2[C@@H](OC)CCN(S(=O)(=O)c3cccnc3)[C@@H]2C1` it was 31.1%; in that of `Cc1cc(CN(C)C(=O)c2ccc(Cl)c(N3CCCC3=O)c2)no1`, -11.4%; in that of `CNc1ncc(C(=O)N2CCC(CCc3ccccc3)CC2)cn1`, -25.2%.
Regarding `O=C(Cn1c(=O)n(Cc2ccco2)c2ncccc21)NC1CCCCC1`, the INHIBITION was 53.5%.
Under `CCOCC(O)CN1CCN(C(=O)C(C)(C)CC)CC1` (centres undefined) stands 24%.
Under `O=C(CCc1cccnc1)N1CCC2(CCN(CC3CCCC3)C2)C1` (centres undefined) stands -7.2%; under `Cc1nc2cc(=O)[nH]n2c(C)c1CC(=O)NCc1ccc(C#N)cc1`, 41.2%; under `CCn1c(C(=O)N2CCCN(CC(N)=O)CC2)cc2ccccc21`, -27.8%.
In the case of `O=C(O)[C@@H]1CCN(C(=O)c2ccccn2)[C@@H]1c1ccc(F)cc1` it was -8.58%.
`Cc1nc(C2CCCN2Cc2cc(Cl)c3c(c2)OCO3)no1` (centres undefined): the INHIBITION is 44.3%.
Consider `Cc1noc(C2CCN(C(=O)Nc3ccc(N(C)C)nc3)CC2)n1`, for which the INHIBITION turned out to be 24.95%.
For `Cn1cc(CN2CCCC23CCN(C(=O)c2cccn2C)CC3)cn1`, the INHIBITION amounted to 66%.
Under `CCN1CCN(CC(C)(O)c2cccc(C(F)(F)F)c2)CC1` (centres undefined) stands 20.1%; under `O=C(NCC1CC1)[C@H]1C[C@@H]2CCN(CCc3ccccc3)C[C@H]2O1`, 54.4%; under `CCc1cc(C(=O)N2CCCC2c2nc(C)c(F)c(O)n2)on1` (centres undefined), 53%.
In the case of `Cc1cc(C)n(C2CN(c3nc(-c4ccncc4)nc4c3CCC4)C2)n1` it was 81.4%.
Under `CSc1ccc(C(=O)C2CCCN(C(=O)CCCn3cncn3)C2)cc1` (centres undefined) stands 22.2%; under `CCOc1ccc(S(=O)(=O)NC(=O)CC2CCCO2)cc1` (centres undefined), -4.94%.
Regarding `CCc1ccc(O)c(C(=O)NC2CCN(S(=O)(=O)CC)CC2)c1`, the INHIBITION was found to be 44.2%.
Under `COCCN1CC(C(=O)N(C)Cc2csc(C)n2)CC1=O` (centres undefined) stands 57.8%; under `COc1ncnc(N)c1CNCCOc1ccccc1Cl`, 21.3%; under `Cc1ccccc1-n1ncc(C(C)N)c1C` (centres undefined), 58.4%.
Under `O=C(c1cnccn1)N(CCO)Cc1cc(Br)ccc1F` stands -7.81%.
In the case of `O=C1NC[C@H]2CN(Cc3ccnc4ccccc34)CCN12` it was -12.1%; in that of `COCCC(=O)N1CCN(CC(C)C)c2nc(C)ccc2C1`, 7.24%.
On to `COc1ccc(CN2CCO[C@H]3CN(C4CCCC4)CC[C@H]3C2=O)cc1`, for which the INHIBITION was 27.7%.
Under `OC1(Cn2ccnc2)CCN(C[C@]2(O)CCCN3CCCC[C@@H]32)CC1` stands 28.8%; under `COc1ccc(C2=NOC(CO)C2)cc1` (centres undefined), 35.8%; under `CCS(=O)(=O)N1CCC(Nc2c(Cl)cccc2C#N)CC1`, 29.4%.
In the case of `CN(C(=O)NCc1nccn1CCc1ccccc1)C1CCC1` it was -4.63%; in that of `CS(=O)(=O)NCCC1CCCCN1C(=O)NCCc1ccccc1` (centres undefined), 28.3%; in that of `COc1ccccc1-c1nccnc1C1CCN(C(C)=O)CC1`, 10%.
Regarding `COC[C@]12COC[C@H]1CN(Cc1cc(OC)cc(OC)c1)C2`, the INHIBITION came out at 35.8%.
As to `CCN(Cc1cccc2c1OCO2)CC1CCCO1` (centres undefined), the INHIBITION worked out at 50.5%.
Under `Cc1nc(CN(C)C(=O)CN(C)C)nc2c1CCC(=O)N2CCC(C)C` stands 7.43%; under `CCN1CCOCC2(CCCN(c3nncs3)C2)C1` (centres undefined), 52.3%.
As to `Cn1cc2ncn(C3CCN(c4ccccc4F)CC3)c(=O)c2n1`, the INHIBITION came to -6.03%.
Under `COc1cc(N2CCC3(CCCN(C(=O)c4cccnc4)C3)C2)ncn1` (centres undefined) stands 19.8%.
In the case of `CN1CC(=O)N(c2cccnc2)Cc2c(NC3CC3)ncnc21` it was 41.6%; in that of `FC(F)(F)C1CCc2nnc(CNCc3cccs3)n2C1` (centres undefined), 26%; in that of `CNc1nc(CNC(=O)Nc2cccc(-c3ncc(C)o3)c2)cs1`, 20.1%.
Under `O=C(Cc1ccsc1)N1CCC[C@@H]1Cn1c(=O)oc2ccccc21` stands 8.2%.
As for `CCSc1nnc([C@@H](N)CC(C)C)o1`, the INHIBITION was -4.56%.
Under `COCc1cnc2n1CCN(C(=O)C1=CCCC1)C2C` (centres undefined) stands -56.3%; under `CCCn1nccc1NC(=O)CN1CCc2cnc(CC)nc2C1`, 23.6%; under `Cc1ccc(NC(=O)[C@H]2C[C@H](C(=O)O)CN(CC(C)C)C2)cn1`, 11.2%.
Under `COCCn1cnnc1CNc1cc(C)nc2c(C)c(C)nn12` stands 15.5%; under `c1ccc2oc(N3CCn4c(nnc4C4CC4)C3)nc2c1`, 68.4%; under `CC1N(C)C(=O)COC12CCN(Cc1ccsc1)CC2` (centres undefined), 63%.
Under `Cc1nccnc1C1CCN(C(=O)C(C)C)CC1` stands 29.35%; under `Cc1occc1C(=O)N1C[C@@H]2CCCO[C@@H]2[C@H](NS(C)(=O)=O)C1`, 43%.
`COc1c(CNCCNC(=O)c2ccccc2)c(C)nn1C`: the INHIBITION is given as 15.3%.
With `Cc1nc(CN2CCN(C(=O)c3scnc3C)CC2)cs1`, the INHIBITION was determined as -17.1%.
Under `NC(=O)C1CCN(C(=O)c2cccn2Cc2cccs2)C1` (centres undefined) stands 11.6%.
In the case of `Cn1ccnc1CN1CCN(Cc2ccccc2)[C@@H]2CS(=O)(=O)C[C@@H]21` it was 46.7%.

The record behind these values is ChEMBL document CHEMBL4513216, “Probing the Open Global Health Chemical Diversity Library for Multistage-Active Starting Points for Next-Generation Antimalarials” (ACS Infect Dis, 2020).
